Laboratory results: PubChem BioAssay (EPA / NIEHS)
Active and inactive are the calls of the source. The calls were made as follows: active = hit-call score of the fitted dose curve at least 0.9, where 1 is the maximum; inactive = score below 0.9.

read-out: Apoptosis regulator Bcl-2 (Homo sapiens) (UniProt P10415); experiment: LTEA_HepaRG_BCL2: Life Technologies and Expression Analysis (LTEA) Assay for Bcl-2 gene using HepaRG (AID 2283475); conditions: mRNA level, 48 h; actives raise or lower the signal;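 also: BCL2 transcript by TaqMan qRT-PCR normalised to ACTB GAPDH and POLR2A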
Protocol: LTEA_HepaRG is a cell based, multiplexed-readout assay that uses HepaRG, a human liver cell line, with measurements taken at 48 hours after chemical dosing on a 96-well plate.LTEA_HepaRG_BCL2 is one of 102 assay component(s) measured in the LTEA HepaRG cell culture assay. It is a marker of Cell proliferation, survival, death.Data from the assay component LTEA_HepaRG_BCL2 was analyzed into 1 endpoint. This assay endpoint, LTEA_HepaRG_BCL2, was analyzed with bidirectional fitting relative to DMSO as the negative control and baseline of activity. Using a type of inducible reporter, measures of mRNA induction for gain or loss-of-signal activity can be used to understand regulation of transcription factor activity. To generalize the intended target to other relatable targets, this assay endpoint is annotated to the cell cycle intended target family, where the subfamily is Cell proliferation, survival, death.
A total of 1060 chemcials from the ToxCast library were tested in eight-point concentration-response experiments. Cell culture and cytotoxicity assays were conducted at Thermo Fisher Scientific's Custom Services facility (Madison, WI). A single lot of human HepaRG cells (Thermo Fisher Scientific, Frederick, MD) was used for the cell culture experiments. 96-well format collagen type I coated plates of human HepaRG cells were prepared using established methods. Briefly, cryopreserved HepaRG cells were thawed, plated at a density of approximately 100,000 cells/well in HepaRG Thaw, Plate, and General Purpose media (HPRG770, Thermo Fisher Scientific), and incubated for 48 hours. 0.5% DMSO was selected as vehicle control to balance the requisite need of DMSO in HepaRG cultures to maintain differentiation (for example, baseline metabolism, proportions of hepatocytes vs. cholangiocytes), while enabling further hepatic receptor pathway activation (for example, PXR and CAR) in response to chemical exposure. 48 hours after plating, the culture medium was replaced with HepaRG Serum-Free Incudtion Media. Cells were exposed to each test chemical in duplicate and maintained in CO2 incubators for another 48 hours. Chemical plates were thawed to room temperature and 200x concentrations of treatment groups were prepared. 8-point conentration-reponse curves were made with the highest exposure at 100 uM, followed by half-log dilutions, all in 0.5% DMSO. Each test plate contained variouse controls, induction positive controls (1mM phenobarbital), cytotoxicity positive controls ([…] aflatoxin B1), vehicle controls (0.5% DMSO), and total lysis controls (0.5% DMSO). Cell morphology images were taken using an Essen IncuCyte FLR automated microscope, with six 96-well plates imaged in about 24 minutes. Images were captured and exported and JPEG files. Spent culture media was transfered to black-well plates for the LDH assay, and remaining media was sorted at -80 C for later use. Cells were treated with RLT buffer and frozen until shipped for gene expression analysis. Total RNA was isolated from the cell suspension in 75 uL of Buffer RLT (Qiagen, Germantown, MD 20874) by Quintiles/Expression Analysis (Durham, NC) using a custom isolation procedure. Total RNA from each plate well was transferred to a preamplification plate. Fluidigm's 96.96 Dynamic ArrayTM (Fluidigm, Amsterdam, the Netherlands) technology was used for gene expression analyses by quantitative reverse transcription polymerase chain reaction (qRT-PCR, performed by Quintiles/Expression Analysis, Durham, NC)89. Standard TaqManTM Assays (Applied Biosystems/ThermoFisher Scientific, Foster City, CA) were used to assess the expression of 93 genes selected based on their selectivity and sensitivity to important hepatic receptors known to be modulated by environmental chemicals; importance in human hepatocyte functionality; and hepatotoxicity. […]

Sequence of Apoptosis regulator Bcl-2 (Homo sapiens) (P10415 whole entry, looked up): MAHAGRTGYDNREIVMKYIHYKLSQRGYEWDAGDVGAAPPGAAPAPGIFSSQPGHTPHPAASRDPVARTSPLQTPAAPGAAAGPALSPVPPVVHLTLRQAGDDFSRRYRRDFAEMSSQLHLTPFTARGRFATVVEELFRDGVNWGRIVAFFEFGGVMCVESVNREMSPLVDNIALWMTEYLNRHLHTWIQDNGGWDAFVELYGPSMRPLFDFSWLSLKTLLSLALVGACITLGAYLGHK

Structure (SMILES)	outcome	AC50
CCN1CCC2(CC1)COc1cc3c(cc12)N(C(=O)c1ccc(-c2ccc(-c4nnc(C)o4)cc2C)cc1)CC3	inactive	
CC12CC1(C)C(=O)N(c1cc(Cl)cc(Cl)c1)C2=O (stereo unspecified)	inactive	
CC(C)(C)CC(C)(C)c1ccc(O)cc1	inactive	
C=C(C)C(=O)[O][Sn]([CH2]CCC)([CH2]CCC)[CH2]CCC		2.07 µM (active)
CC(C)(OO)c1ccccc1	inactive	
CC(=O)[O][Hg][c]1ccccc1	inactive	
O=C(O)C(F)(F)C(F)(F)C(F)(F)C(F)(F)C(F)(F)C(F)(F)C(F)(F)C(F)(F)C(F)(F)C(F)(F)F	inactive	
ClC1(Cl)C2(Cl)C3(Cl)C4(Cl)C(Cl)(Cl)C5(Cl)C3(Cl)C1(Cl)C5(Cl)C24Cl (stereo unspecified)	inactive	
CCOP(=S)(OCC)Oc1nc(Cl)c(Cl)cc1Cl	inactive	
Oc1cccc2cccnc12	inactive	
Cn1sc(Cl)cc1=O	inactive	
CCOP(=S)(OCC)SCSP(=S)(OCC)OCC	inactive	
O=C(O)C(F)(F)C(F)(F)C(F)(F)C(F)(F)C(F)(F)C(F)(F)F	inactive	
C[C@]12CCC(=O)C[C@@H]1CC[C@@H]1[C@@H]2CC[C@]2(C)[C@@H](O)CC[C@@H]12	inactive	
CCCCCCCCc1ccc(O)cc1	inactive	
NC(=O)O	inactive	

Structure (SMILES)	outcome	AC50
O=c1[nH]c(=O)[nH]c(=O)[nH]1	inactive	
C=CC(=O)OCCCCCC(C)C	inactive	
O=C1C2(Cl)C3(Cl)C4(Cl)C(Cl)(Cl)C5(Cl)C3(Cl)C1(Cl)C5(Cl)C24Cl (stereo unspecified)		11.1 µM (active)
COc1cc(-c2ccc(N)c(OC)c2)ccc1N	inactive	
O=[N+]([O-])c1ccc(O)c([N+](=O)[O-])c1		12.1 µM (active)
CCC(=O)C(CC(C)N(C)C)(c1ccccc1)c1ccccc1 (stereo unspecified)	inactive	
Cc1ccccc1N	inactive	
O=C(O)C(Cl)(Cl)Cl	inactive	
CCC(C)(C)c1ccc(O)c(C(C)(C)CC)c1	inactive	
CC(C)(c1ccccc1)c1ccc(O)c(C(C)(C)c2ccccc2)c1		81.6 µM (active)
CC(C)(C)c1cc(O)ccc1O	inactive	
C[C@@H]1C[C@@H]([C@H](O)CC2CC(=O)NC(=O)C2)C(=O)[C@@H](C)C1	inactive	
ClCC(Cl)CCl	inactive	
O=C(Nc1ccc2[nH]ccc2c1)c1cc2cc(F)ccc2n1Cc1cccc(F)c1		22.7 µM (active)
CN(C)N=O	inactive	
